The supplement of paper PMC8269313
Structures can show the parent of a compound that is named as a salt.

System: 4T1
Test: % inhibition of 4T1 cell number vs DMSO control; higher = stronger growth inhibition
Details: 1 µM, 3 days
In short: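 4T1-H2B-GFP mouse breast cancer cells (3000 per well, 2% FBS medium) were seeded in 96-well imaging plates on plastic, denuded lung or mCAF1 fibroblast-derived matrix, Matrigel (15 μg/mL) or 0.2% gelatin; edge wells were left unused. After 16 h, kinase inhibitors were added at 1 μM final for 3 days. Plates were formalin-fixed, DAPI-stained and imaged on an INCell Analyzer 2200, and GFP-positive nuclei were counted. Percent inhibition of cell number was calculated relative to DMSO control.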

[1] = substrate: lung fibroblast-derived matrix
[2] = substrate: mCAF1 fibroblast-derived matrix

SMILES	% inhibition of 4T1 cell number (substrate: Matrigel)	% inhibition of 4T1 cell number (substrate: gelatin)	% inhibition of 4T1 cell number [1]	% inhibition of 4T1 cell number [2]	% inhibition of 4T1 cell number (substrate: plastic)
O=C(Nc1ccncc1)Nc1c(Cl)cc(Cl)cc1Cl [Rho Kinase Inhibitor II]	-9.94%	-2.18%	-4.7%	-19.5%	-18.6%
Cc1cncc2cccc(S(=O)(=O)N3CCCN(C(=O)CN)C[C@@H]3C)c12 [Rho Kinase Inhibitor IV]	-39.7%	-28.9%	92.9%	15.7%	-103%
O=C1C(Cl)=C(N2C(=O)CCC2=O)C(=O)c2ccccc21 [MEK Inhibitor II]	-30.5%	-13.5%	-5.8%	50.2%	-66.5%
O=S(=O)(NCCNC/C=C/c1ccc(Br)cc1)c1cccc2cnccc12 [H-89, Dihydrochloride]	-2.21%	25.6%	-2.1%	36%	-37.5%
CCOc1nc(NC(=O)Cc2cc(OC)ccc2OC)cc(N)c1C#N [JNK Inhibitor VIII]	-7.17%	11.6%	-17.8%	31.4%	-42.5%
O=c1c2ccccc2[nH]c(=S)n1CCN1CCC(=C(c2ccc(F)cc2)c2ccc(F)cc2)CC1 [Diacylglycerol Kinase Inhibitor II]	8.29%	-29.1%	-1.99%	-11%	-33.4%
O=c1[nH][nH]c2nnc(-c3c(-c4ccccc4)nn4ccccc34)cc12 [ERK Inhibitor II, Negative control]	-40.3%	-11.4%	-10%	3.24%	-83.1%
CC(C)[C@H](CO)Nc1nc(Nc2cccc(Cl)c2)c2ncn(C(C)C)c2n1 [Purvalanol A]	-8.87%	15.8%	83.6%	40.3%	-20.5%
CC(C)(C)c1ccc(S(=O)(=O)Nc2ccc(-n3ccnc3)cc2)cc1 [Stem-Cell Factor/c-Kit Inhibitor, ISCK03]	40.2%	60.6%	90.5%	7.06%	39.4%
COc1ccc(CNC(=O)Nc2ncc([N+](=O)[O-])s2)cc1 [GSK-3b Inhibitor VIII]	-53.9%	19.6%	27.8%	24.4%	-62.1%
NCCCn1cc(C2=C(c3c[nH]c4ccccc34)C(=O)NC2=O)c2ccccc21 [Bisindolylmaleimide III, Hydrochloride]	50.6%	46.1%	12.7%	-60.9%	37.2%
N#Cc1c(C2CCNCC2)cc(-c2c(O)cccc2OCC2CC2)nc1N [IKK-2 Inhibitor VIII]	-23.5%	-17.9%	-4.53%	9.43%	-39.2%
OCC(O)CCO/N=C1\C(c2c(O)[nH]c3ccccc23)=Nc2ccccc21 (stereo not given) [Indirubin Derivative E804]	-31.7%	0.993%	-5.02%	85.4%	67.7%
O=c1c(O)c(-c2ccc(O)c(O)c2)oc2cc(O)c(O)c(O)c12 [Quercetagetin]	28.5%	52.6%	-6.29%	36.1%	48.4%
O=C(c1cc2cc(O)ccc2[nH]1)c1cc2cc(O)ccc2[nH]1 [Flt-3 Inhibitor II]	13.9%	26.6%	23.8%	22.7%	-36.1%
COc1cc2ncnc(Nc3cccc(O)c3)c2cc1OC [WHI-P180, Hydrochloride]	35.6%	65.6%	9.03%	-4.63%	37.6%
COc1cc(Nc2ncc3ccn(-c4cccc(CCC#N)c4)c3n2)cc(OC)c1OC [Keratinocyte Differentiation Inducer]	91.6%	89%	93.7%	97.6%	94.4%
COc1ccc2nc3n[nH]c(C)c3c(NCCOCCO)c2c1	28.3%	44.2%	1.01%	-1.22%	23.2%
Cn1sc(=O)n(Cc2ccccc2)c1=O [GSK-3b Inhibitor I]	-33.1%	10.3%	9.49%	21.6%	-62.7%
O=c1cc(N2CCNCC2)oc2c(-c3ccccc3)cccc12	-14.2%	-6.29%	-1.5%	6.84%	-42.8%
N#CC(C#N)=C(N)/C(C#N)=C/c1ccc(O)cc1	-1.44%	52.7%	-11.6%	11.4%	21.1%
CC(=O)c1ccc(N2CCOCC2)cc1O [DNA-PK Inhibitor III]	0.894%	-13.7%	-5.23%	-5.96%	-24.1%
CCCCc1c(-c2ccc(OC)cc2)[nH]c2nccnc12 [Aloisine, RP106]	39.6%	41.7%	-14.4%	-9.32%	46.9%
CCCCn1c2ccc(O)cc2c2c3c(c(-c4ccccc4Cl)cc21)C(=O)NC3=O [Wee1 Inhibitor II]	52.6%	63%	15.6%	4.43%	57.9%
NCCNc1ncc(C(N)=O)c(Nc2cccc(C(F)(F)F)c2)n1 [Syk Inhibitor II]	-0.528%	-84.2%	-1.24%	-23.5%	-12.4%
N#C/C(=C\c1ccc(O)c(O)c1)C(=O)NCc1ccccc1	-13.1%	42.5%	-21.1%	15.2%	-38%
Cc1ncc2ccccc2c1C#N [4-Cyano-3-methylisoquinoline]	48.6%	52.6%	-13.2%	-46.1%	56.8%
